From ChEMBL document CHEMBL3988442, “University of Dundee, Small-Polar-MMV Screening Library” (2021)
The whole screen tested about 48,000 compounds, of which about 13,000 (27%) showed an effect of 50% or more. The list shows a part of the results.

test system: Wolbachia pipientis; test: Anti-Wolbachia Cell-Based Screen; assay type: functional; parameters: scale not given: in the data most compounds retested in dose-response had high values; details: 5 µM

Compared with `Cc1cnn(CCNCc2c(C)nn(-c3ccccc3)c2C)c1`, `Cc1cc(CNC(=O)N2CCN(Cc3ccccc3)C[C@H]2C)on1` is lower in “Percent Effect” value: 2.27% for the first, -6.347% for the second.

First: CCn1ccnc1CNCC1CCCN1c1cc(NC)ncn1 (stereo not drawn)
Second: CSc1nccc(N2CCC(=O)N(CC3CC3)C(C(C)C)C2)n1 (stereo not drawn)
The “Percent Effect” value of the first is lower: -2.475% for the first, 8.272% for the second.

Going from `CC1(c2ccccc2)CCCN(Cc2cncn2C2CC2)C1` (stereo not drawn) to `CC1CCCCN1Cc1nc(Cc2ccccc2)no1` (stereo not drawn), the “Percent Effect” value rises from -17.5% to -14.27%.

Going from `CC(=O)N1CCN2C(=O)N(Cc3ccc(F)cc3)C[C@H]2C1` to `Fc1ccc(CN2CCCn3nnc(COCC4CC4)c3C2)cc1.O=C(O)C(F)(F)F`, the “Percent Effect” value falls from -0.8027% to -22.46%.

Compared with `O=C(NCCN1CCc2ccccc2C1)c1scnc1Cl`, `Cc1ncsc1C(=O)N1CCC(O)(CN2CCc3ccccc3C2)C1` (stereo not drawn) is higher in “Percent Effect” value: 7.313% for the first, 69.3% for the second.

First: Cc1ccsc1C(=O)N1CCC(O)(CN2CCc3ccccc3C2)C1 (stereo not drawn)
Second: Cc1ccsc1C(=O)N1Cc2ccccc2C2(CCN(C)CC2)C1
The “Percent Effect” value of the first is higher: 107.5% for the first, 0.4591% for the second.

First: Cc1ccsc1C(=O)N1CC(C(=O)N2CCOCC2)C2(CCOCC2)C1 (stereo not drawn)
Second: CN(C)C(=O)N1CCN(C(=O)c2ccc(Cl)cc2)CC2(CNC(=O)C2)C1 (stereo not drawn)
The “Percent Effect” value of the first is lower: -2.409% for the first, -1.625% for the second.

Going from `Cc1ncsc1C(=O)NCC1SCCc2ccccc21` (stereo not drawn) to `CNC(=O)C1Cc2ccccc2CN1CCc1cccs1` (stereo not drawn), the “Percent Effect” value rises from 15.22% to 15.23%.

First: CN(C)C(=O)CN1C[C@H]2CCN(C(=O)c3ccccc3)CC[C@H]2S1(=O)=O
Second: CCCC(O)CN1CC(C)(C)CN(C(=O)c2ccccc2)CC1=O (stereo not drawn)
The “Percent Effect” value of the first is lower: -0.2408% for the first, 122.4% for the second.

Compared with `COCC1CN(C(=O)Nc2cc(Cl)ccc2F)CCO1` (stereo not drawn), `COCC1CN(C(=O)Nc2cc(Br)ccc2F)CCO1` (stereo not drawn) is higher in “Percent Effect” value: -13.77% for the first, -0.1525% for the second.

First: CCOc1ccc(NC(=O)N2CCOC(C(N)=O)C2)cc1C (stereo not drawn)
Second: CCOc1ccc(NC(=O)N2CCOC(C(N)=O)C2)cc1Cl (stereo not drawn)
The “Percent Effect” value of the first is lower: 95.69% for the first, 142.8% for the second.

Going from `CCOc1ccc(C#N)cc1NC(=O)N1CCOC(C(N)=O)C1` (stereo not drawn) to `COCCOc1ccc(NC(=O)N2CCOC(C(N)=O)C2)cc1F` (stereo not drawn), the “Percent Effect” value rises from 8.32% to 100.1%.

Going from `CCOc1ccc(NC(=O)NC2CCc3nc(C)nn3C2)cc1Cl` (stereo not drawn) to `COc1ccc(NC(=O)N2CCC(CSC)C2)cc1C` (stereo not drawn), the “Percent Effect” value falls from -21% to -50.59%.

Compared with `COCC1CN(C(=O)Nc2ccc(Cl)cc2Cl)CCO1` (stereo not drawn), `CNC(=O)[C@@H]1COC[C@H]2CN(C(=O)c3cccc(OC)c3)C[C@H]21` is higher in “Percent Effect” value: -1.722% for the first, 4.207% for the second.

Compared with `Cc1cnc(C)c(N2CCC(Cc3ccccc3Cl)(C(=O)O)CC2)n1`, `CC(C)CN1CC2(CCN(C(=O)C(O)c3ccccc3Cl)CC2)CC1=O` (stereo not drawn) is lower in “Percent Effect” value: 2.277% for the first, -2.667% for the second.

Going from `CC(=O)N1CCCN(Cc2csc(C)n2)c2ccccc21` to `CC1CN(C)c2ccccc2CN1C(=O)c1ccoc1` (stereo not drawn), the “Percent Effect” value falls from 0.8232% to -34.7%.

First: CCCC(O)CN1CC(C)(C)CN(C(=O)c2ccc(Cl)cc2)CC1=O (stereo not drawn)
Second: CCCC(O)CN1CC(C)(C)CN(C(=O)c2ccc(SC)cc2)CC1=O (stereo not drawn)
The “Percent Effect” value of the first is lower: 78.76% for the first, 118.8% for the second.

Compared with `CSc1ccc(C(O)CNS(=O)(=O)C2CC2)cc1` (stereo not drawn), `Cl.OC(CNCc1ccccc1C(F)(F)F)c1ccccc1` (stereo not drawn) is lower in “Percent Effect” value: 2.179% for the first, -21.52% for the second.

Going from `CCCN(CCO)C(=O)C1CCC(=O)N(CCc2ccc(Cl)cc2)C1` (stereo not drawn) to `COc1cccc(CN2CC(O)CN(C(=O)C3CC3)CC2=O)c1OC` (stereo not drawn), the “Percent Effect” value rises from -1.106% to 103.4%.

First: Cc1[nH]nc2ncc(C(=O)N3CCN(CC(O)C(C)(C)C)CC3)cc12 (stereo not drawn)
Second: CC1(C)CN(CC(O)C(C)(C)C)C(=O)CN(C(=O)c2ccccc2)C1 (stereo not drawn)
The “Percent Effect” value of the first is lower: -16.51% for the first, 117.8% for the second.

Going from `NC(=O)NCC(=O)N1C[C@H]2CC[C@@H]1CN(C1Cc3ccccc3C1)C2` to `CNC(=O)[C@@H](c1ccccc1OC)N1CCC[C@H]1C(=O)N1CC[C@@H](O)C1.Cl`, the “Percent Effect” value rises from -1.297% to 4.858%.

Going from `COc1nc2c(cc1C(=O)N1C[C@H](N)C[C@H]1C(=O)NC(C)C)CCC2` to `COc1ccc(OC)c(C2CCN(C(=O)[C@H]3CC[C@@H](O)CC3)C2)c1` (stereo partly drawn), the “Percent Effect” value rises from -26.43% to 4.796%.

Compared with `CN(C)CCN1CC(C(=O)N2CCC(c3nccn3C)CC2)CC1=O` (stereo not drawn), `CCOCC(=O)N1CCC(c2nccn2C)CC1` is lower in “Percent Effect” value: 2.201% for the first, -1.738% for the second.

Going from `Cn1cnc2c1CCN(CC(=O)N(Cc1ccsc1)C1CC1)C2` to `Cn1cnc2c1CCN(Cc1nc(Cc3ccccc3)no1)C2`, the “Percent Effect” value rises from -10.64% to -6.335%.

First: COc1ccc(CNCCc2cccc(C(N)=O)c2)cc1C
Second: CCCSCC(=O)N1C[C@@H](NC(C)=O)[C@H](c2ccc(OC)cc2)C1
The “Percent Effect” value of the first is lower: -2.965% for the first, 13.13% for the second.

Compared with `CC(C)N1CCc2ncn(C(C)C)c2C1C(=O)N1CCN(C)CC1` (stereo not drawn), `COc1ccccc1OC1CCN(C(=O)C2CCCN(C)C2)CC1` (stereo not drawn) is higher in “Percent Effect” value: -12.1% for the first, -2.238% for the second.

Going from `CCc1nc(CCn2ccc3nc(OC)c(C#N)cc3c2=O)no1` to `COCc1nc2cc(NCc3sc(C)nc3C)ccc2o1`, the “Percent Effect” value rises from 0.8236% to 1.098%.

First: CCCc1noc(CN2CCOCC2C)n1 (stereo not drawn)
Second: CC(C)Cc1noc(CN2CCOCC2C)n1 (stereo not drawn)
The “Percent Effect” value of the first is lower: 76.64% for the first, 87.61% for the second.

Compared with `CC(C)c1noc(CS(=O)(=O)Cc2nc(C(C)C)no2)n1`, `CC(C)c1noc(CN2CCOCC2C)n1` (stereo not drawn) is higher in “Percent Effect” value: -3.73% for the first, 107.7% for the second.

First: CC1CCCCN1Cc1nc(C2CC2)no1 (stereo not drawn)
Second: CC1COCCN1Cc1nc(C(C)(C)C)no1 (stereo not drawn)
The “Percent Effect” value of the first is lower: 23.82% for the first, 110.8% for the second.

First: CC(C)(C)c1nc(CN2CCC(N3CCCCC3)CC2)no1
Second: CC1COCCN1Cc1noc(C(C)(C)C)n1 (stereo not drawn)
The “Percent Effect” value of the first is lower: 3.179% for the first, 91.93% for the second.

Compared with `CC(C)(C)c1noc(CN2CCCC(CNS(N)(=O)=O)C2)n1` (stereo not drawn), `CC(C(=O)N1CCOCC1)S(=O)(=O)Cc1noc(C(C)(C)C)n1` (stereo not drawn) is lower in “Percent Effect” value: -0.7485% for the first, -4.281% for the second.

Going from `CC(C)c1noc(CN2CCC3(CCCO3)CCC2=O)n1` (stereo not drawn) to `CSCc1noc(CN2CCC3(CC2)CC(=O)N(CC(C)C)C3)n1`, the “Percent Effect” value rises from -7.858% to 6.142%.

Compared with `CC1=C(C(=O)NCc2cccnc2-n2cnc3ccccc32)OCCO1`, `Cc1c(C(=O)NCC2CCN(Cc3ccco3)C2)[nH]c2ccccc12` (stereo not drawn) is higher in “Percent Effect” value: -15.12% for the first, 19.49% for the second.

First: CCNC(=O)N1CC[C@H]2CC(=O)N(CCN3CCNC3=O)CC[C@H]2C1
Second: O=C(CC1CC1)N1C[C@H]2CN(CC3CC3)C(=O)[C@H]2C1
The “Percent Effect” value of the first is higher: 12.62% for the first, -33.8% for the second.

Going from `CC(C)Cc1noc(CN2CCN(CCO)CC2)n1` to `CC(C)Cc1noc(CN2CCOCC2)n1`, the “Percent Effect” value rises from -13.58% to -2.166%.

Going from `CC1COCCN1Cc1nc(Cc2ccccc2)no1` (stereo not drawn) to `CNC(=O)[C@@H]1[C@@H](c2ccccc2)CN2CCN(Cc3cc(C)no3)C[C@H]12`, the “Percent Effect” value falls from 106.6% to 101.2%.

First: O=C(O)[C@@]12CN(c3cnccn3)C[C@@H]1CN(C1CCCC1)C2
Second: CC(=O)N[C@@H]1CN(C(=O)CC2CCOCC2)C[C@H]1O
The “Percent Effect” value of the first is lower: 11.78% for the first, 144.5% for the second.

Going from `CCS(=O)(=O)N(C)CC(=O)Nc1ccc(Br)cn1` to `Cn1cc(NC(=O)Nc2ccccn2)cc(Cl)c1=O`, the “Percent Effect” value falls from 11.17% to 10.33%.

Compared with `COc1cccc(CN2CC(O)CN(C(=O)C3CCC3)CC2=O)c1OC` (stereo not drawn), `COc1ccccc1CC1CCN(C(=O)CCN2CCOC2=O)CC1` is lower in “Percent Effect” value: 107.9% for the first, -13.03% for the second.

First: CNCc1n[nH]c(=O)n1CC1CCCCC1
Second: Cc1n[nH]c(C)c1CCNC(=O)C1CCCN(Cc2ccco2)C1 (stereo not drawn)
The “Percent Effect” value of the first is higher: 9.971% for the first, -10.07% for the second.

Compared with `CCOCC(=O)N1C[C@@H](NC(C)=O)[C@H](c2ccc(OC)cc2)C1`, `COc1ccc([C@@H]2CN(C(=O)CCC(F)(F)F)C[C@H]2NC(C)=O)cc1` is higher in “Percent Effect” value: 0.296% for the first, 11.36% for the second.

Going from `CC(=O)N[C@@H]1CN(C(=O)CC2CC2)C[C@H]1O` to `CCOCC(=O)N1C[C@@H](O)[C@H](NC(C)=O)C1`, the “Percent Effect” value falls from 207.4% to 181%.

Compared with `CCC(CC)n1nc(C)cc1NC(=O)CC1CCOCC1`, `CCc1ccc(CNC(=O)N2CCN(Cc3cc(C)no3)CC2)s1` is higher in “Percent Effect” value: 0.9076% for the first, 7.686% for the second.

Compared with `O=C(NCCCn1cncn1)c1ccc(-c2ccco2)[nH]c1=O`, `Cn1nc(C(=O)N(CC(F)(F)F)c2cccc(Cl)c2)ccc1=O` is lower in “Percent Effect” value: 2.326% for the first, -17.45% for the second.

Compared with `O=C(Nc1ccc(-c2ccn[nH]2)cc1)C1CCCN(Cc2ccoc2)C1` (stereo not drawn), `CNC(=O)[C@@H]1[C@H]2CN(Cc3ccoc3)CCN2C[C@H]1c1ccccc1` is higher in “Percent Effect” value: 1.932% for the first, 117.2% for the second.

First: CNC(=O)[C@@H]1[C@@H](c2ccccc2)CN2CCN(Cc3cccs3)C[C@H]12
Second: CNC(=O)[C@@H]1[C@@H](c2ccccc2)CN2CCN(Cc3ccco3)C[C@H]12
The “Percent Effect” value of the first is lower: 88.53% for the first, 101.4% for the second.

First: CN(C)C(=O)NC[C@H]1OC[C@@H]2CCN(Cc3ccoc3)C[C@@H]21
Second: CN1C(=O)CO[C@H](c2ccc(NC(=O)NC(C)(C)C)cc2)[C@H]1CO
The “Percent Effect” value of the first is lower: -34.99% for the first, -13.32% for the second.

Compared with `COc1ccc(OC)c(CN2CCCCCC2c2cccs2)c1` (stereo not drawn), `COc1ccc(CN2CCCCCC2c2cccs2)c(OC)c1` (stereo not drawn) is higher in “Percent Effect” value: -3.603% for the first, 95.82% for the second.

Compared with `COc1ccc(CN2CCCCCC2c2cccs2)c(O)c1` (stereo not drawn), `Oc1ccccc1CN1CCCCCC1c1cccs1` (stereo not drawn) is lower in “Percent Effect” value: 114.4% for the first, 93% for the second.

Compared with `CCN(C(=O)CN1CCCC1c1cccs1)c1ccccc1C` (stereo not drawn), `Cc1ccc(N(CCC#N)C(=O)CN2CCCC2c2cccs2)cc1` (stereo not drawn) is lower in “Percent Effect” value: 5.729% for the first, -26.13% for the second.

In the case of `COc1ccc(CN2CCSCC2)c(OC)c1`, the “Percent Effect” value is reported as -5.529%.
